Shown are actives, neighbours in structure and some others; about 3.5% of the full set was active somewhere.
GPR151 activ – activates the human receptor GPR151; Q8TDV0; PathHunter beta-arrestin GPR151 cells, luminescence; activation, % at 11.2 µM; 650,000 tested, 1% active; AID 1508602; in the data active = activation above about 4.9%;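 also: 0% = median of compound wells and 100% = cells with positive control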
TEAD-YAP inh – TEAD-YAP interaction inhibition | HEK-TIYL cells, TEAD-Gal4/YAP UAS-luciferase luminescence | 640,000 tested, 1.4% active | inhibition, % at 9.12 µM; in the data active = inhibition above about 32%;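 also: 0% = median of test compound wells and 100% = reference inhibitor wells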
FBW7 act – human FBW7 E3 ligase activation, primary screen. normalized activity (activation), % at 26.1 µM. Q969H0. AID 1259310. AlphaScreen FBW7–phospho-cyclin E peptide binding, activator screen. 650,000 tested, 0.13% active; in the data active = normalized activity above about 1.9%;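 also: purified mutant Fbw7 with reduced substrate affinity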
MITF inh – inhibitors of human MITF; AlphaScreen MITF homodimerization, bead proximity signal; 650,000 tested, 0.91% active; inhibition, % at 2.6 µM; in the data active = inhibition above about 50%;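 also: 0% = vehicle wells with protein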
Target sequence (O75030 whole entry, looked up): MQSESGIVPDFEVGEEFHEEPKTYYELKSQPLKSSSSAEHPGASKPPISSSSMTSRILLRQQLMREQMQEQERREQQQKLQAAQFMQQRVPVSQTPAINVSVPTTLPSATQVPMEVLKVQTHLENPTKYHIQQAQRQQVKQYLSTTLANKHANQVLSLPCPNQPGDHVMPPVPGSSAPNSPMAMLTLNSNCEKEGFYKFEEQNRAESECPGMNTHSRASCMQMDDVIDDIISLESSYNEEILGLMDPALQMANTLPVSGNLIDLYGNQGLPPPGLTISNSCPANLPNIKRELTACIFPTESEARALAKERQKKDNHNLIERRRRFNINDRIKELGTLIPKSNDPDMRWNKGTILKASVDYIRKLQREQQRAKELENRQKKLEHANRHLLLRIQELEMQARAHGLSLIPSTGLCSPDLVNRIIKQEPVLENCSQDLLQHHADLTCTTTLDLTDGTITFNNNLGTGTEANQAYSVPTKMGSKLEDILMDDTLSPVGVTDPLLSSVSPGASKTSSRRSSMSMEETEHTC
Numbers without * were called inactive; . = no result shown.

SMILES	GPR151 activ	TEAD-YAP inh	FBW7 act	MITF inh
CC(C)CN1C(=O)c2ccc(-c3nc4ccccc4c(=O)o3)cc2C1=O	-0.2	-6.3	-0.1	-8.1
C/C(=N\NC(N)=S)c1ccc(Cl)cc1Cl	1.3	34.3*	0.1	5.7
NC(=O)c1ccccc1Nc1cc(NC(=O)Cc2ccc3ccccc3c2)ncc1C(F)(F)F	-2.2	93.3*	0.1	1.6
CCCc1ccc(-c2ccc(C(=O)OCc3ccco3)cc2)nc1	-2.0	52.3*	-0.1	1.0
COc1ccc(-c2cnc3ccc(NCc4ccc5c(c4)OCO5)nn23)cc1	-0.5	35.6*	0.0	-8.8
COC(=O)c1ccc(NC(=O)c2c(O)c3cccc4c3n(c2=O)CC4)cc1	0.6	5.9	0.0	7.1
CN1CCN(C(c2cccnc2)c2ccc3cccnc3c2O)CC1 (stereo not given)	0.3	-0.5	-0.3	33.5
O=C(O)CCCC(=O)Nc1ccc(-c2cnc(-c3ccc(NC(=O)CCCC(=O)O)cc3)nc2)cc1	-1.3	-11.5	0.0	-1.0
COc1ccc(C(=O)Nc2ccncc2)cc1[N+](=O)[O-]	0.4	7.3	-0.1	-8.9
CC(=O)Nc1ccc2oc(-c3cccc(C)c3)nc2c1	-8.1	62.4*	-0.1	-11.5
CCOC(=O)c1sc(NC(=O)CSc2nnc(CNC(=O)Cc3ccccc3)n2-c2ccccc2OC)c(C(=O)OCC)c1C	-1.7	3.4	0.1	1.3
COc1ccc(Cl)cc1NC(=O)n1cc(C)cn1	-0.9	5.6	0.2	5.6
Cc1nc(=O)c(-c2ccccc2)c(C)n1-c1ccc(C(=O)O)cc1	-1.4	2.7	0.6	5.1
O=C(NCCn1ncc2c(N3CCCC3)ncnc21)c1ccc2c(c1)OCO2	0.8	-9.6	0.0	10.4
COc1ccccc1NC(=O)c1c(Cl)nc(Cl)c(Cl)c1Cl	1.5	63.5*	0.5	8.1
Cc1nc2c(c(=O)[nH]1)CN(C(=O)C1(c3ccc(Cl)cc3)CCC1)CC2	2.1	-4.1	0.1	4.6
O=C(CCCN1C(=O)/C(=C/c2ccccc2)SC1=S)Nc1cccc(C(=O)O)c1	-0.5	-0.1	-0.1	-13.5
CC(C(=O)c1cccc(Cl)c1)N1C(=O)NC2(CCCCC2)C1=O (stereo not given)	1.6	-7.2	-0.1	7.5
O=C(Nc1ccc(-c2ncnc3[nH]ccc23)cc1)C1COc2ccccc2O1 (stereo not given)	-1.0	51.7*	1.3	23.4
O=C(Cc1cccc2ccccc12)N/N=C/c1cc([N+](=O)[O-])ccc1O	-0.1	6.2	-0.3	-4.6
Nc1ccc(C(=O)OCC(=O)c2cccc([N+](=O)[O-])c2)cc1[N+](=O)[O-]	0.9	-6.2	-0.2	12.3
CSc1ccc(CN2CCCC(C(=O)Nc3cccc(-n4cnnn4)c3)C2)cc1 (stereo not given)	-1.3	36.8*	0.2	1.1
COc1ccc(O)c(/C=N/n2c(C)csc2=NC(C)C)c1	-1.7	41.4*	0.0	24.4
C=CCNC(=S)N/N=C(\C)c1ccccn1	-2.6	89.5*	-0.6	60.1*
CCOC(=O)NC(c1ccccc1)C(C(=O)OCC)C(=O)OCC (stereo not given)	-0.8	9.4	2.3*	29.6
SMILES	GPR151 activ	TEAD-YAP inh	FBW7 act	MITF inh
CC(C)CCn1c(=O)c2sccc2n2c(CCCC(=O)NCc3ccccc3)nnc12	-2.1	-2.7	0.3	15.9
N=C1/C(=C/c2ccc(OCc3ccc4c(c3)OCO4)c(Cl)c2)C(=O)N=C2SC=CN12	-4.6	39.4*	0.1	-5.1
CC(=O)c1cccc(-c2cnn3c(N4CCN(c5ccccn5)CC4)ccnc23)c1	-1.4	3.4	1.9*	5.9
CCOc1ccccc1N1CCN(C(=O)c2cc(-c3ccccc3)nc3ccccc23)CC1	1.1	45.4*	0.0	-6.2
COc1cc(CC(=O)N2CCC3(CC2)OCc2ccccc2O3)cc(OC)c1OC	1.3	38.4*	-0.1	6.3
CCn1c2ccccc2n2cc(-c3ccc(Br)cc3)nc12	2.9	-12.0	2.3*	-11.4
CNC(=O)/C(=C\c1ccccc1)NC(=O)c1ccccc1	-0.3	-9.9	-0.2	8.0
COc1ccc(Cc2cnc(NC(=O)/C=C/c3ccccc3)s2)cc1	1.8	56.1*	0.0	-2.2
CCOc1ccc(C(=O)NNC(=O)CCc2nc3ccccc3s2)cc1	-0.6	-5.6	0.6	15.2
CC1CCN(Cc2cc(Cl)c(O)c3ncccc23)CC1	0.7	84.8*	-0.2	98.1*
CCCNc1cc(C)nc(Nc2ccc(-n3ccnc3)cc2)n1	1.3	34.9*	0.0	5.9
Cc1ccc(C(=O)N2CCN(c3nc(-c4ccccc4)c4cc(Br)ccc4n3)CC2)cc1	-1.3	-4.6	-0.1	10.2
CC(C)(C)OC(=O)N1CCC(c2nc(-c3ccncc3)no2)CC1	1.6	4.4	-0.2	-12.8
CC(=O)C1=C(c2ccc(C3CCCCC3)cc2)N(C(C)=O)n2cnnc2S1	1.7	73.5*	0.1	-4.5
COc1cccc(-c2noc(/C=C/c3ccc(OC)c(OC)c3)n2)c1	0.8	-22.6	0.1	14.5
COc1ccc(C(=O)Nc2sc3c(c2C(=O)O)CC(C)(C)OC3)cc1OC	0.1	40.1*	-0.1	-18.2
COc1ccc(NS(=O)(=O)c2ccc(SC)cc2)cc1OC	0.2	43.5*	0.0	-11.3
Oc1c(C(c2cccs2)N2CCOCC2)cc(Cl)c2cccnc12 (stereo not given)	-0.1	56.7*	-0.5	6.7
Cc1ccc(NC(=O)N2CCCc3ccccc32)cc1	0.3	-17.4	-0.2	-4.2
CC1SC(C)C(=O)N(CC(=O)Nc2cccc(F)c2)C1=O (stereo not given)	-1.0	5.2	0.2	4.4
Cc1ccc(N2C(=O)c3cccc4c(N5CCCCC5)ccc(c34)C2=O)c2cccnc12	2.1	5.9	0.2	4.3
O=S(=O)(c1cccc(S(=O)(=O)N2CCc3ccccc32)c1)N1CCCC1	-1.3	43.0*	0.3	28.2
Cc1ccc(-c2c(NC3CCCC3)c(=O)c2=O)cc1C	0.6	32.2*	0.0	12.4
c1cc(-c2ccnc(Nc3ccc(-n4cnnc4)cc3)n2)cc(N2CCOCC2)c1	0.7	44.6*	-0.1	6.2
CC1CC2(C)Oc3ccccc3CC2C(C)C1CNCCCN(C)C (stereo not given)	0.1	38.2*	0.0	23.1
SMILES	GPR151 activ	TEAD-YAP inh	FBW7 act	MITF inh
COc1cc(Nc2nc(Nc3nc4ccccc4n3C)nc3c2ncn3-c2ccsc2)cc(OC)c1OC	-1.5	36.9*	-0.1	13.9
COC(=O)C(C)n1c(=O)c2c(nc3n(-c4cc(C)cc(C)c4)c(C)c(C)n23)n(C)c1=O (stereo not given)	0.4	11.6	0.0	-11.2
N#CCc1c(C#N)c(N)nc(NNC(=O)c2ccc(Br)cc2)c1C#N	-0.7	-12.8	0.1	0.2
CC(Oc1ccc(Br)cc1)C(=O)Nc1ccccc1C#N (stereo not given)	-0.1	-6.1	0.0	-16.7
N#Cc1ccc(C(=O)Nc2ccc(I)cc2Cl)c(F)c1	3.9	1.7	0.1	2.1
Cc1ccc(NC(=O)CC2c3ccccc3Oc3ccccc32)nc1	-0.3	52.2*	0.3	15.4
COc1ccc(-c2nc3c(c4c2C[C@H](c2ccccc2)OC4)CN(C(=O)N[C@@H](C)c2ccccc2)CC3)c(C)c1	-1.1	.	0.0	-4.5
COC(=O)C(CC(C)C)NS(=O)(=O)c1ccc(I)cc1 (stereo not given)	0.7	7.4	0.0	5.0
CCCCN(C)C(=O)c1sc2ncn(CC(=O)Nc3cccc(C(F)(F)F)c3)c(=O)c2c1C	-0.8	3.1	0.1	-6.8
O=C(CSc1nc2ccccc2[nH]1)Nc1ccc(Br)cn1	1.8	76.1*	0.0	-12.6
CC1CC(C)CN(S(=O)(=O)c2ccc(Cl)c(C(=O)O)c2)C1 (stereo not given)	-0.4	-6.0	0.1	-4.6
